Experiment in all cases: NCI-60 one-dose screen, 48 h (100 = growth as untreated, 0 = no growth, -100 = all killed)
Common to all, as to conditions: 10 µM unless noted

The test system of assay [1] is HCT-15 colon.
Assay [2] has as its system HT29 colon.
The subject of assay [3] is SNB-75 CNS.
The subject of assay [4] is SNB-19 CNS.
For assay [5], the system named is U251 CNS.
Assay [6] deals with PC-3 prostate.
Assay [7] has as its system SK-MEL-5 melanoma.
In assay [8] the test system is UACC-62 melanoma.
For assay [9], the system named is LOX IMVI melanoma.
In assay [10] the test system is SK-MEL-28 melanoma.
The test system of assay [11] is SK-MEL-2 melanoma.
The test system of assay [12] is EKVX NSCLC.
The subject of assay [13] is SN12C renal.
The subject of assay [14] is UO-31 renal.
Assay [15] has as its system TK-10 renal.
The test system of assay [16] is ACHN renal.
Assay [17] has as its system CAKI-1 renal.
For assay [18], the system named is A498 renal.
The test system of assay [19] is CCRF-CEM leukemia.
In assay [20] the test system is MOLT-4 leukemia.

About 83,000 compounds went through this panel and 20% of them were active in at least one assay; those are over-represented in the sample as a whole.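 Step 1: grow cells in 96-well plates. Step 2: add test compound at a single concentration. Step 3: incubate 48 h. Step 4: record percent growth.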 A number with no mark means an inactive call. Activity calls are given as the source filed them. The calls were made as follows: active = growth percent below 10; inactive = the rest.

`CSc1ccc(/C(=N/N=C(N)N)c2ccc(F)cc2)cc1`: the growth in assay [1] is 6.59% (active); in assay [2], 4.2% (active); in [3], 44.2%; in assay [4], 25.7%; in assay [5], 11.2%; in assay [6], 20%. In addition, the growth in [7] was -11.3% (active); in [8] it was 36.2%; in assay [9] it was 5.46% (active); in assay [10], 60.9%; in assay [11] it was 48.6%; in assay [12] it was 36.6%. Moreover, the growth was 36.9% in assay [13]; 30.5% in [14]; 39.1% in [15]; 35.8% in [16]; 15.6% in assay [17]; 5.39% (active) in [18]. For the same compound, the results for the growth in [19] and in assay [20] were 5.74% (active) and -2.76% (active), respectively.
For `Cc1[nH]c(C(=O)Nc2ccc(C(N)=O)cc2N2CCOC(C)C2)c(Cl)c1Cl` (stereo not given), the growth in assay [1] was 93.7%; in assay [2], 118%; in [3] it was 62.3%; in assay [4] it was 92.7%; in [5], 98.6%; in assay [6], 96.7%. The growth in [7] is 97.2%; in assay [8], 91.1%; in assay [9], 94%; in assay [10], 108%; in assay [11], 104%; in assay [12], 93.1%. Moreover, the growth in [13] was 96.4%; in [14], 82.6%; in assay [15], 100%; in assay [16], 88.4%; in assay [17] it was 98.4%; in assay [18], 72.4%. Further, the growth was 99.5% in assay [19] and 96.4% in [20].
With `Oc1ccc(-c2nc3ccc(/C(=N\N=C\c4ccc(Cl)cc4)c4ccccc4)cc3[nH]2)cc1`, the growth in assay [1] was 71.1%; in assay [2], 75.4%; in assay [3], 93.4%; in [4] it was 91.7%; in assay [5], 86.6%; in assay [6] it was 52.9%. Moreover, the growth in assay [7] was 84.1%; in assay [8] it was 84.1%; in assay [9], 57.4%; in assay [10], 91%; in [11], 90.6%; in assay [12] it was 98.9%. Moreover, the growth in assay [13] was 83.5%; in [14], 63.5%; in assay [15], 105%; in assay [16] it was 86.8%; in assay [17], 76.1%; in assay [18], 65.7%. For the same compound, the growth in assay [19] was 21.6%; in assay [20] it was 57%.
Regarding `CN(C)c1ccc(-c2cc(-c3c[nH]c4ccccc34)nc(N)c2C#N)cc1`, the growth in assay [1] is 11.9%; in [2], 11.3%; in [3], 21.1%; in assay [4], 40.7%; in assay [5], 26.5%; in assay [6], 37%. Besides, the growth is 29.8% in assay [7]; 42% in [8]; 11.3% in [9]; 59.8% in [10]; -0.536% (active) in [11]; 61.8% in assay [12]. The growth in [13] is 43.1%; in assay [14], 44.6%; in assay [15], 72.9%; in [16] it was 47.1%; in assay [17], 24.1%; in assay [18], -0.675% (active). The values for the growth in [19] and in assay [20] were 30% and 35.4%, respectively.
With `CC(=C(c1ccc(OCCN(C)C)cc1)c1ccc(OCCN(C)C)cc1)c1ccc(Cl)cc1`, the growth in assay [1] was -79.7% (active); in assay [2], -67.3% (active); in assay [3] it was -20.2% (active); in [4], -40.9% (active); in [5] it was -60.6% (active); in assay [6] it was -52.9% (active). Further, the growth in assay [7] was -95.9% (active); in [8] it was -67.6% (active); in assay [9] it was -92.8% (active); in [10] it was -82.6% (active); in assay [11], -59.4% (active); in [12], -12.9% (active). Further, the growth in assay [13] is -33.3% (active); in assay [14], -64.8% (active); in assay [15], -72.4% (active); in assay [16], -80.4% (active); in [17], -81.5% (active); in assay [18], -76.1% (active). Besides, the growth is -45.2% (active) in assay [19] and -49.7% (active) in assay [20].
On to `COc1ccc(/C(=N\N=C(N)N)c2ccc(Cl)cc2)cc1OC`, for which the growth in [1] was 77.3%; in assay [2], 54.9%; in assay [3], 46.2%; in assay [4], 72.9%; in [5], 72.4%; in assay [6] it was 44%. Besides, the growth in assay [7] was 93%; in assay [8], 80.2%; in assay [9], 58.3%; in assay [10], 96.5%; in assay [11] it was 99.9%; in [12], 72.6%. The growth in [13] is 70.8%; in assay [14] it was 83.7%; in assay [15], 77%; in assay [16] it was 94.8%; in [17] it was 50.1%; in assay [18], 76.5%. Also, the growth was 67.3% in [19] and 52.5% in assay [20].
With `CN(C)S(=O)(=O)c1ccc(-c2nc(C(Cl)Cl)nc3cc(-c4ccccc4)nn23)cc1`, the growth in assay [1] was 47.7%; in [2] it was 45.6%; in assay [3] it was 84.7%; in [4] it was 85.2%; in assay [5] it was 66.2%; in assay [6], 87.7%. Besides, the growth in assay [7] was 92%; in assay [8] it was 11.7%; in assay [9], 44.5%; in [10], -4.08% (active); in assay [11], 112%; in [12] it was 80%. The growth is 81.1% in assay [13]; 88.8% in [14]; 101% in [15]; 43.4% in assay [16]; 73.1% in [17]; 106% in assay [18]. The growth in assay [19] was 77.3%; in assay [20] it was 63.4%.

For the origin of these results see PubChem BioAssay (NCI).
